Measured values as given in PubChem BioAssay (Tox21).
Inconclusive results are not listed. Active and inactive are the calls of the source. Calls come from the whole dose curve; as a rule, active = well fitted curve in the direction sought with a large enough effect in the repeat runs; inconclusive = weak or mixed curves; inactive = no such curve, though single readings can be large; an effect the other way counts as inactive or inconclusive.

What was measured:
[1] = qHTS RealTime-Glo MT Cell Viability Assay in HepG2 cells - 24 hour (AID 1224867); note: nearly all actives have a fitted effect of over 50% in size
How it was run: (§1)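 HepG2 cells (600/well) were dispensed with RealTime-Glo reagents, incubated 5 h at 37 °C, then treated with compounds in DMSO for up to 40 h. Nonlytic NanoLuc luminescence reflecting viable cells was read at each stated time point.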

[2] = qHTS RealTime-Glo MT Cell Viability Assay in HEK293 cells - 32 hour (AID 1224868); note: top concentration of the series differs between compounds; nearly all actives have a fitted effect of over 50% in size
How it was run: (§2)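 HEK293 cells seeded with NanoLuc/prosubstrate reagent, rested 5 h at 37 C, then dosed and kept at 37 C up to 40 h. Nonlytic real-time luminescence from viable cells read at 0, 8, 16, 24, 32 and 40 h.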

[3] = A CellTox Green Cytotoxicity Assay to monitor cytotoxicity in HEK293 cells - 0 hour (AID 1224869); note: nearly all actives have a fitted effect of over 50% in size
How it was run: (§3)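 Nonlytic real-time cytotoxicity: HEK293 + CellTox Green reagent plated, 5 h preincubation, pintool compound addition (23 nL in DMSO), 37 C for 40 h, fluorescence measured at successive time points.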

[4] = qHTS RealTime-Glo MT Cell Viability Assay in HepG2 cells - 40 hour (AID 1224870); note: nearly all actives have a fitted effect of over 50% in size
How it was run: (§4)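 HepG2 cells (600/well) mixed with RealTime-Glo MT reagent, settled 5 h at 37 C/5% CO2 before compound addition. Nonlytic NanoLuc luminescence from viable-cell prosubstrate reduction read repeatedly during 40 h treatment at 37 C.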

[5] = A CellTox Green Cytotoxicity Assay to monitor cytotoxicity in HEK293 cells - 40 hour (AID 1224871); note: nearly all actives have a fitted effect of over 45% in size; note: potency is the fitted concentration of half-maximal effect
How it was run: as §3

[6] = qHTS RealTime-Glo MT Cell Viability Assay in HEK293 cells - 16 hour (AID 1224872)
How it was run: as §2

[7] = qHTS RealTime-Glo MT Cell Viability Assay in HepG2 cells - 8 hour (AID 1224873); note: nearly all actives have a fitted effect of over 55% in size
How it was run: as §4

[8] = qHTS RealTime-Glo MT Cell Viability Assay in HEK293 cells - 40 hour (AID 1224874); conditions: RealTime-Glo luminescence; max response: hits give low values; note: nearly all actives have a fitted effect of over 50% in size
How it was run: (§5)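 Cells were seeded together with NanoLuc luciferase and a prosubstrate that viable cells reduce to a luciferase substrate. After a 5 h incubation at 37 C/5% CO2, compounds were added and luminescence was measured repeatedly during 40 h of treatment.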

[9] = A CellTox Green Cytotoxicity Assay to monitor cytotoxicity in HEK293 cells - 24 hour (AID 1224875); note: series mostly up to about 77 µM; nearly all actives have a fitted effect of over 45% in size
How it was run: as §3

[10] = A CellTox Green Cytotoxicity Assay to monitor cytotoxicity in HepG2 cells - 16 hour (AID 1224876); note: nearly all actives have a fitted effect of over 45% in size
How it was run: (§6)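 Read-out is fluorescence of a cyanine dye excluded from live cells that stains DNA of dead HepG2 cells, with signal proportional to cytotoxicity. Plates were read at 0, 8, 16, 24, 32 and 40 h after compound addition.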

[11] = qHTS RealTime-Glo MT Cell Viability Assay in HepG2 cells - 32 hour (AID 1224877); note: nearly all actives have a fitted effect of over 55% in size
How it was run: as §1

[12] = A CellTox Green Cytotoxicity Assay to monitor cytotoxicity in HepG2 cells - 24 hour (AID 1224878); note: nearly all actives have a fitted effect of over 45% in size
How it was run: as §6

[13] = A CellTox Green Cytotoxicity Assay to monitor cytotoxicity in HepG2 cells - 40 hour (AID 1224879); note: nearly all actives have a fitted effect of over 40% in size; note: potency is the fitted concentration of half-maximal effect
How it was run: as §6

[14] = qHTS RealTime-Glo MT Cell Viability Assay in HEK293 cells - 0 hour (AID 1224880)
How it was run: as §5

[15] = A CellTox Green Cytotoxicity Assay to monitor cytotoxicity in HEK293 cells - 32 hour (AID 1224881); note: nearly all actives have a fitted effect of over 40% in size; note: potency is the fitted concentration of half-maximal effect
How it was run: as §3

[16] = A CellTox Green Cytotoxicity Assay to monitor cytotoxicity in HepG2 cells - 0 hour (AID 1224882); note: nearly all actives have a fitted effect of over 35% in size
How it was run: as §6

[17] = A CellTox Green Cytotoxicity Assay to monitor cytotoxicity in HepG2 cells - 32 hour (AID 1224883); note: nearly all actives have a fitted effect of over 50% in size
How it was run: as §6

[18] = A CellTox Green Cytotoxicity Assay to monitor cytotoxicity in HEK293 cells - 8 hour (AID 1224884); note: nearly all actives have a fitted effect of over 35% in size
How it was run: as §3

[19] = qHTS RealTime-Glo MT Cell Viability Assay in HepG2 cells - 16 hour (AID 1224885); note: nearly all actives have a fitted effect of over 50% in size
How it was run: as §1

[20] = qHTS RealTime-Glo MT Cell Viability Assay in HEK293 cells - 24 hour (AID 1224886)
How it was run: as §2
% is set by controls: 0 for no effect and ±100 for the full control effect.

COc1cc(OC)nc(O[C@H](C(=O)O)C(OC)(c2ccccc2)c2ccccc2)n1
inactive: outcome [1] | Potency [2] | Potency [3] | outcome [4] | Potency [5] | Potency [6] | outcome [7] | max response [8] 4.04% | Potency [9] | Potency [10] | outcome [11] | Potency [12] | Potency [13] | Potency [14] | Potency [15] | Potency [16] | Potency [17] | Potency [18] | outcome [19] | Potency [20]

O=C(O)CCCCCC(=O)O
active: Potency [5] 22 µM | Potency [15] 22 µM
inactive: outcome [1] | Potency [2] | Potency [3] | outcome [4] | Potency [6] | outcome [7] | max response [8] 0.774% | Potency [10] | Potency [12] | Potency [13] | Potency [14] | Potency [16] | Potency [17] | outcome [19] | Potency [20]

CC1=C(C(=O)O)N2C(=O)[C@@H](NC(=O)[C@H](N)C3=CCC=CC3)[C@H]2SC1
inactive: outcome [1] | Potency [2] | Potency [3] | outcome [4] | Potency [5] | Potency [6] | outcome [7] | max response [8] 0.914% | Potency [9] | Potency [10] | Potency [12] | Potency [13] | Potency [14] | Potency [15] | Potency [16] | Potency [17] | Potency [18] | outcome [19] | Potency [20]

CC/C=C\CCOC(=O)c1ccccc1O
inactive: outcome [1] | Potency [2] | Potency [3] | outcome [4] | Potency [5] | Potency [6] | outcome [7] | max response [8] 19.1% | Potency [14] | Potency [15] | Potency [16] | Potency [18] | outcome [19] | Potency [20]
active: Potency [13] 21.9 µM

O=S(=O)(O)c1ccc2c(N=Nc3ccc(S(=O)(=O)O)c4ccccc34)c(O)c(S(=O)(=O)O)cc2c1
inactive: activity change, negative = cytotoxicity [1] -1.89% [at 6.97 µM] | activity change, negative = cytotoxic [2] 7.73% [at 6.97 µM] | cytotoxicity [3] 3.08% [at 6.97 µM] | activity change, negative = cytotoxic [4] -7.38% [at 6.97 µM] | cytotoxicity increase [5] 7.83% [at 6.97 µM] | activity change, negative = cytotoxicity [6] 5.03% [at 6.97 µM] | viability change, negative = cytotoxic [7] 0.329% [at 6.97 µM] | max response [8] 4.14% | activity change [9] 9.08% [at 6.97 µM, hits give high values] | cytotoxicity increase [10] -11.6% [at 6.97 µM] | activity change, negative = cytotoxic [11] -3.7% [at 6.97 µM] | cytotoxicity [12] -12.7% [at 6.97 µM] | cytotoxicity increase [13] -16.2% [at 6.97 µM] | activity change, negative = cytotoxicity [14] 7.55% [at 6.97 µM] | cytotoxicity increase [15] 8.52% [at 6.97 µM] | cytotoxicity [16] -11.5% [at 6.97 µM] | cytotoxicity increase [17] -12.7% [at 6.97 µM] | cytotoxicity increase [18] 7.19% [at 6.97 µM] | activity change, negative = cytotoxic [19] 0.447% [at 6.97 µM] | activity change, negative = cytotoxicity [20] 5.55% [at 6.97 µM]

O=C[O][Al]([O]C=O)[O]C=O
inactive: outcome [1] | Potency [2] | Potency [3] | outcome [4] | Potency [5] | Potency [6] | outcome [7] | max response [8] 5.61% | Potency [9] | Potency [10] | outcome [11] | Potency [12] | Potency [13] | Potency [15] | Potency [16] | Potency [17] | outcome [19] | Potency [20]

Cc1ccc2c(c1)C(=O)c1ccccc1C2=O
inactive: outcome [1] | Potency [2] | Potency [3] | outcome [4] | Potency [5] | Potency [6] | outcome [7] | max response [8] 5.01% | Potency [9] | Potency [10] | outcome [11] | Potency [12] | Potency [13] | Potency [14] | Potency [15] | Potency [16] | Potency [17] | Potency [18] | outcome [19] | Potency [20]

O=C(O)[C@H](O)c1ccccc1
inactive: outcome [1] | Potency [2] | Potency [3] | outcome [4] | Potency [5] | Potency [6] | outcome [7] | max response [8] 0.819% | Potency [10] | outcome [11] | Potency [12] | Potency [13] | Potency [14] | Potency [15] | Potency [16] | Potency [17] | Potency [18] | outcome [19] | Potency [20]

COC(=O)c1cccc(Cl)c1
inactive: outcome [1] | Potency [2] | Potency [3] | outcome [4] | Potency [5] | Potency [6] | outcome [7] | max response [8] 11% | Potency [9] | Potency [10] | outcome [11] | Potency [12] | Potency [13] | Potency [14] | Potency [15] | Potency [16] | Potency [17] | Potency [18] | outcome [19] | Potency [20]

COc1cc2c(cc1OC)CN(C(=O)[C@H](C)N[C@@H](CCc1ccccc1)C(=O)O)[C@H](C(=O)O)C2
inactive: outcome [1] | Potency [2] | Potency [3] | outcome [4] | Potency [5] | Potency [6] | outcome [7] | max response [8] 2.78% | Potency [10] | Potency [12] | Potency [13] | Potency [14] | Potency [15] | Potency [16] | Potency [17] | Potency [18] | outcome [19] | Potency [20]

CC(C)CCOC(=O)c1ccccc1
inactive: outcome [1] | Potency [2] | Potency [3] | outcome [4] | Potency [5] | Potency [6] | outcome [7] | max response [8] -0.72% | Potency [10] | outcome [11] | Potency [12] | Potency [13] | Potency [14] | Potency [15] | Potency [16] | Potency [17] | Potency [18] | outcome [19] | Potency [20]

N[C@@H](CSCCCO)C(=O)O
inactive: activity change, negative = cytotoxicity [1] 1.24% [at 15.8 µM] | activity change, negative = cytotoxic [2] 3.39% [at 15.8 µM] | cytotoxicity [3] -3.9% [at 15.8 µM] | activity change, negative = cytotoxic [4] 1.41% [at 15.8 µM] | cytotoxicity increase [5] -5.88% [at 15.8 µM] | activity change, negative = cytotoxicity [6] 2.66% [at 15.8 µM] | viability change, negative = cytotoxic [7] 1.95% [at 15.8 µM] | max response [8] 2.4% | activity change [9] 1.71% [at 15.8 µM, hits give high values] | cytotoxicity increase [10] -15.5% [at 15.8 µM] | activity change, negative = cytotoxic [11] 2.25% [at 15.8 µM] | cytotoxicity [12] -17.7% [at 15.8 µM] | cytotoxicity increase [13] -14.5% [at 15.8 µM] | activity change, negative = cytotoxicity [14] -0.729% [at 15.8 µM] | cytotoxicity increase [15] -0.789% [at 15.8 µM] | cytotoxicity [16] -7.54% [at 15.8 µM] | cytotoxicity increase [17] -15.9% [at 15.8 µM] | cytotoxicity increase [18] -2.04% [at 15.8 µM] | activity change, negative = cytotoxic [19] 0.578% [at 15.8 µM] | activity change, negative = cytotoxicity [20] 2.46% [at 15.8 µM]
